Assay results from PubChem BioAssay.

What was measured:
[1] = biological target: Tumor necrosis factor receptor superfamily member 10B (Homo sapiens) (UniProt O14763); test: viability loss of caspase-8 NB7 cells with TRAIL – with/without TRAIL, luminescence panel, confirmation (AID 651596); conditions: NB7 neuroblastoma + caspase-8, TRAIL sensitization, NB7 Caspase-8, with TRAIL, mean of runs, at 10 µM, stronger effect = higher value
[2] = as above; conditions: NB7 neuroblastoma + caspase-8, without TRAIL, NB7 Caspase-8, without TRAIL, mean of runs, at 10 µM
[3] = biological target: Tumor necrosis factor receptor superfamily member 10B (Homo sapiens) (UniProt O14763); test: compound enhancement of TRAIL-induced cell killing – NB7 cells plus caspase-8, luminescence, panel, dose response (AID 652002); conditions: NB7 neuroblastoma +caspase-8, TRAIL sensitization, luminescence viability, NB7+Caspase-8, with TRAIL, run 1; at 12.5 µM (top of the series)
[4] = biological target: Tumor necrosis factor receptor superfamily member 10B (Homo sapiens) (UniProt O14763); test: as above; conditions: NB7 neuroblastoma +caspase-8, TRAIL sensitization, luminescence viability, NB7+Caspase-8, with TRAIL, run 2; at 12.5 µM (top of the series)
[5] = as above; conditions: NB7 neuroblastoma +caspase-8, no TRAIL, compound-alone cytotoxicity counter-screen, luminescence viability, NB7+Caspase-8, run 1; at 12.5 µM (top of the series) unless noted
[6] = as above; conditions: NB7 neuroblastoma +caspase-8, no TRAIL, compound-alone cytotoxicity counter-screen, luminescence viability, NB7+Caspase-8, run 2; at 12.5 µM (top of the series) unless noted

Tumor necrosis factor receptor superfamily member 10B (Homo sapiens), sequence (O14763 whole entry, looked up): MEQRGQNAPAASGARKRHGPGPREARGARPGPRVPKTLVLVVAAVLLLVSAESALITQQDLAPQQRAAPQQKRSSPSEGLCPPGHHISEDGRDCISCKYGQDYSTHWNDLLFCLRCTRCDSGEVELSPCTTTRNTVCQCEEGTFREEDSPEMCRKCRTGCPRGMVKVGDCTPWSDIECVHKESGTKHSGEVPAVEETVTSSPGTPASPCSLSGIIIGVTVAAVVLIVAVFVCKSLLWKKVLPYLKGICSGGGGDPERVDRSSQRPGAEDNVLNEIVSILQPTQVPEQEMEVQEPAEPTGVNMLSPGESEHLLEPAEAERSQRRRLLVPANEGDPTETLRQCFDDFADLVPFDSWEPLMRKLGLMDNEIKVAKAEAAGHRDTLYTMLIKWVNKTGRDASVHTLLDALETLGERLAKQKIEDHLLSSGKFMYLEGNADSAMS

Structure (SMILES)	activity [1]	activity [2]	activity, % sensitization [3]	activity, % sensitization [4]	activity, % sensitization [5]	activity, % sensitization [6]
COc1cccc(/C=C/C(=O)NNC(=O)c2ccco2)c1OC	66.7%	62.8%				
CC(=O)c1ccc(NC(=O)Nc2cccnc2)cc1	52.1%	45%	32.2%	44.9%	35.1%	43.9%
CN(C)S(=O)(=O)c1ccc(C(=O)Nc2nnc(SCC(=O)NCC3CCCO3)s2)cc1 (stereo unspecified)	49.1%	38.5%	30%	32.3%	4.27%	28.4%
Cc1ccc(N=C/C(C(=O)C(F)(F)F)=C(\O)c2cccs2)cc1	56.1%	53.8%	83.3%	63.5%	-0.893%	77.5%
Cc1cnc(NC(=O)COc2ccccc2Cl)s1	83%	82.7%				
COc1ccc(C(C(=O)NC2CCCC2)N(C(=O)c2snc(-c3ccc(F)cc3)c2N)c2ccc(F)cc2)cc1 (stereo unspecified)	50.3%	43.5%				
COc1ccccc1/C=C/C=N/n1c(-c2cc(-c3ccccc3)n[nH]2)n[nH]c1=S	71.2%	39.3%	-29.9%	-8.86%	10.6%	-34.4%
CCOC(=O)c1ccc(N/C=C/C(=O)c2ccco2)cc1	52.7%	46.1%	24.1%	9.37%	0.326%	6.5%
CCOc1ccc(-c2ccc(SCC)nn2)cc1	75.4%	71.5%				
Cc1onc(C(=O)N2CCN(C(c3ccccc3)c3ccccc3)CC2)c1[N+](=O)[O-]	99.8%	97%				
Cc1ccnc(NC(=O)/C=C/c2cccs2)c1	84.1%	81.5%				
COc1ccccc1-c1nc(-c2ccccn2)no1	76.7%	72.7%				
O=C(N/N=C/c1cccc(O)c1)c1ccc2c(c1)OCCO2	93.8%	90.7%				
